Assay results reported in paper PMC9911399, “Two distinct binding modes provide the RNA-binding protein RbFox with extraordinary sequence specificity”.
Positions count from the first letter of the chain named. In all, about 16,000 sequences were measured (“ka relative to ugcaugu”: median about 0.0091, highest 2% from about 0.032 on). The full list was thinned out, with the highest values kept by preference.

T1: RBFOX1 RRM (Homo sapiens, UniProt Q9NWB1 109-208)
T1 sequence: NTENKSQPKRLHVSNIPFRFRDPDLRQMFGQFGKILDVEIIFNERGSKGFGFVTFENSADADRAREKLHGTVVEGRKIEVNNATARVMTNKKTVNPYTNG

B1: GUGGGCU (DNA:RNA)
RNA: GGGAGACCGGAAUUCAGAUUGUCCGUGGGCUUUAAAUCCCGUCGUAGCCACCA
DNA 1: CAATCTGAATTCCGGTCTCCC
DNA 2: TGGTGGCTACGACGGGATT
B2: CGUCAGA (DNA:RNA)
RNA: GGGAGACCGGAAUUCAGAUUGUCCCGUCAGAUUAAAUCCCGUCGUAGCCACCA
DNA 1: CAATCTGAATTCCGGTCTCCC
DNA 2: TGGTGGCTACGACGGGATT
B3: GGAGUGG (DNA:RNA)
RNA: B2 RNA with C25G, U27A, C28G, A29U, A31G
DNA 1: CAATCTGAATTCCGGTCTCCC
DNA 2: TGGTGGCTACGACGGGATT
B4: ACAUGGG (DNA:RNA)
RNA: B2 RNA with C25A, G26C, U27A, C28U, A29G, A31G
DNA 1: CAATCTGAATTCCGGTCTCCC
DNA 2: TGGTGGCTACGACGGGATT
B5: CCUAGUG (DNA:RNA)
RNA: B2 RNA with G26C, C28A, A29G, G30U, A31G
DNA 1: CAATCTGAATTCCGGTCTCCC
DNA 2: TGGTGGCTACGACGGGATT
B6: AAUUAGC (DNA:RNA)
RNA: B2 RNA with C25A, G26A, C28U, A31C
DNA 1: CAATCTGAATTCCGGTCTCCC
DNA 2: TGGTGGCTACGACGGGATT
B7: UUUAACA (DNA:RNA)
RNA: B2 RNA with C25U, G26U, C28A, G30C
DNA 1: CAATCTGAATTCCGGTCTCCC
DNA 2: TGGTGGCTACGACGGGATT
B8: GGGACGU (DNA:RNA)
RNA: B1 RNA with U26G, G28A, G29C, C30G
DNA 1: CAATCTGAATTCCGGTCTCCC
DNA 2: TGGTGGCTACGACGGGATT
B9: GGGUGCG (DNA:RNA)
RNA: B1 RNA with U26G, G28U, U31G
DNA 1: CAATCTGAATTCCGGTCTCCC
DNA 2: TGGTGGCTACGACGGGATT
B10: AGGGUGC (DNA:RNA)
RNA: B2 RNA with C25A, U27G, C28G, A29U, A31C
DNA 1: CAATCTGAATTCCGGTCTCCC
DNA 2: TGGTGGCTACGACGGGATT
B11: GGGGUGC (DNA:RNA)
RNA: B1 RNA with U26G, G29U, C30G, U31C
DNA 1: CAATCTGAATTCCGGTCTCCC
DNA 2: TGGTGGCTACGACGGGATT
B12: CGGGUGC (DNA:RNA)
RNA: B2 RNA with U27G, C28G, A29U, A31C
DNA 1: CAATCTGAATTCCGGTCTCCC
DNA 2: TGGTGGCTACGACGGGATT
B13: CCGGUGC (DNA:RNA)
RNA: B2 RNA with G26C, U27G, C28G, A29U, A31C
DNA 1: CAATCTGAATTCCGGTCTCCC
DNA 2: TGGTGGCTACGACGGGATT
B14: GGGUGCU (DNA:RNA)
RNA: B1 RNA with U26G, G28U
DNA 1: CAATCTGAATTCCGGTCTCCC
DNA 2: TGGTGGCTACGACGGGATT
B15: AGUCCCC (DNA:RNA)
RNA: B2 RNA with C25A, A29C, G30C, A31C
DNA 1: CAATCTGAATTCCGGTCTCCC
DNA 2: TGGTGGCTACGACGGGATT
B16: CUUCGCU (DNA:RNA)
RNA: B1 RNA with G25C, G27U, G28C
DNA 1: CAATCTGAATTCCGGTCTCCC
DNA 2: TGGTGGCTACGACGGGATT
B17: GCGUUAG (DNA:RNA)
RNA: B1 RNA with U26C, G28U, G29U, C30A, U31G
DNA 1: CAATCTGAATTCCGGTCTCCC
DNA 2: TGGTGGCTACGACGGGATT
B18: CUUGGGA (DNA:RNA)
RNA: B2 RNA with G26U, C28G, A29G
DNA 1: CAATCTGAATTCCGGTCTCCC
DNA 2: TGGTGGCTACGACGGGATT
B19: GUGCUAG (DNA:RNA)
RNA: B1 RNA with G28C, G29U, C30A, U31G
DNA 1: CAATCTGAATTCCGGTCTCCC
DNA 2: TGGTGGCTACGACGGGATT
B20: UUGUUAG (DNA:RNA)
RNA: B1 RNA with G25U, G28U, G29U, C30A, U31G
DNA 1: CAATCTGAATTCCGGTCTCCC
DNA 2: TGGTGGCTACGACGGGATT
B21: CCCCUGC (DNA:RNA)
RNA: B2 RNA with G26C, U27C, A29U, A31C
DNA 1: CAATCTGAATTCCGGTCTCCC
DNA 2: TGGTGGCTACGACGGGATT
B22: UUGUUGC (DNA:RNA)
RNA: B1 RNA with G25U, G28U, G29U, C30G, U31C
DNA 1: CAATCTGAATTCCGGTCTCCC
DNA 2: TGGTGGCTACGACGGGATT
B23: UCCUUGC (DNA:RNA)
RNA: B2 RNA with C25U, G26C, U27C, C28U, A29U, A31C
DNA 1: CAATCTGAATTCCGGTCTCCC
DNA 2: TGGTGGCTACGACGGGATT
B24: UUGCUUG (DNA:RNA)
RNA: B1 RNA with G25U, G28C, G29U, C30U, U31G
DNA 1: CAATCTGAATTCCGGTCTCCC
DNA 2: TGGTGGCTACGACGGGATT
B25: UUGCUAG (DNA:RNA)
RNA: B1 RNA with G25U, G28C, G29U, C30A, U31G
DNA 1: CAATCTGAATTCCGGTCTCCC
DNA 2: TGGTGGCTACGACGGGATT
B26: UGCUUUU (DNA:RNA)
RNA: B2 RNA with C25U, U27C, C28U, A29U, G30U, A31U
DNA 1: CAATCTGAATTCCGGTCTCCC
DNA 2: TGGTGGCTACGACGGGATT
B27: CUGCUGC (DNA:RNA)
RNA: B2 RNA with G26U, U27G, A29U, A31C
DNA 1: CAATCTGAATTCCGGTCTCCC
DNA 2: TGGTGGCTACGACGGGATT
B28: UGCUUUG (DNA:RNA)
RNA: B2 RNA with C25U, U27C, C28U, A29U, G30U, A31G
DNA 1: CAATCTGAATTCCGGTCTCCC
DNA 2: TGGTGGCTACGACGGGATT
B29: CUGCUUG (DNA:RNA)
RNA: B2 RNA with G26U, U27G, A29U, G30U, A31G
DNA 1: CAATCTGAATTCCGGTCTCCC
DNA 2: TGGTGGCTACGACGGGATT
B30: UGCUGCU (DNA:RNA)
RNA: B1 RNA with G25U, U26G, G27C, G28U
DNA 1: CAATCTGAATTCCGGTCTCCC
DNA 2: TGGTGGCTACGACGGGATT
B31: GACGAUG (DNA:RNA)
RNA: B1 RNA with U26A, G27C, G29A, C30U, U31G
DNA 1: CAATCTGAATTCCGGTCTCCC
DNA 2: TGGTGGCTACGACGGGATT

biological target: T1, RBFOX1 RRM; assay: EMSA; HiTS-Eq, 1 nM pool, 10 min; buffer printed only for the single-RNA assays: 10 mM Tris pH 7.5, 150 mM NaCl, 3.4 mM EDTA, 0.001% NP-40, 30 C; conditions: tags: His6 N-terminal (pET28a); label: 5' 32P
Outline: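 Relative association constants, normalised to the cognate motif, were derived by comparing read counts of each RNA species with those of the control reaction. The RNA sequenced was the free fraction, separated by 8% native PAGE after a 10 min equilibration in 50 µL of 1 nM 5′-radiolabelled RNA (7 randomized nucleotides) with increasing concentrations of purified wild-type or mutant RbFox RRM.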

Which binding signal does the source give for B1 here?
Its binding signal is 0.0216 KA relative to UGCAUGU.

How did the binding signal turn out when B2 was run?
The binding signal was 0.00954 KA relative to UGCAUGU.

How did the binding signal turn out when B3 was run?
Its binding signal is 0.0151 KA relative to UGCAUGU.

B4 was tested. Which binding signal did it give?
Its binding signal is 0.0064 KA relative to UGCAUGU.

Which binding signal does the source give for B5 here?
The binding signal was 0.00931 KA relative to UGCAUGU.

For B6, which binding signal is on record?
The binding signal was 0.00552 KA relative to UGCAUGU.

With B7 as the binder, how does the binding signal read?
The binding signal was 0.00144 KA relative to UGCAUGU.

Which binding signal does the source give for B8 here?
The binding signal was 0.0238 KA relative to UGCAUGU.

With B9 as the binder, how does the binding signal read?
The binding signal was 0.023 KA relative to UGCAUGU.

B10 was tested. Which binding signal did it give?
Its binding signal is 0.0198 KA relative to UGCAUGU.

Which binding signal does the source give for B11 here?
The binding signal was 0.0467 KA relative to UGCAUGU.

For B12, which binding signal is on record?
Its binding signal is 0.0369 KA relative to UGCAUGU.

How did the binding signal turn out when B13 was run?
The binding signal was 0.0149 KA relative to UGCAUGU.

For B14, which binding signal is on record?
Its binding signal is 0.0276 KA relative to UGCAUGU.

Which binding signal does the source give for B15 here?
Its binding signal is 0.0101 KA relative to UGCAUGU.

How did the binding signal turn out when B16 was run?
Its binding signal is 0.0136 KA relative to UGCAUGU.

With B17 as the binder, how does the binding signal read?
The binding signal was 0.0109 KA relative to UGCAUGU.

With B18 as the binder, how does the binding signal read?
The binding signal was 0.00252 KA relative to UGCAUGU.

Which binding signal does the source give for B19 here?
The binding signal was 0.0307 KA relative to UGCAUGU.

Which binding signal does the source give for B20 here?
Its binding signal is 0.0257 KA relative to UGCAUGU.

B21 was tested. Which binding signal did it give?
The binding signal was 0.00603 KA relative to UGCAUGU.

Which binding signal does the source give for B22 here?
Its binding signal is 0.0249 KA relative to UGCAUGU.

For B23, which binding signal is on record?
Its binding signal is 0.0155 KA relative to UGCAUGU.

B24 was tested. Which binding signal did it give?
Its binding signal is 0.0749 KA relative to UGCAUGU.

With B25 as the binder, how does the binding signal read?
Its binding signal is 0.0399 KA relative to UGCAUGU.

With B26 as the binder, how does the binding signal read?
Its binding signal is 0.0211 KA relative to UGCAUGU.

For B27, which binding signal is on record?
Its binding signal is 0.0217 KA relative to UGCAUGU.

How did the binding signal turn out when B28 was run?
The binding signal was 0.0377 KA relative to UGCAUGU.

B29 was tested. Which binding signal did it give?
The binding signal was 0.0459 KA relative to UGCAUGU.

With B30 as the binder, how does the binding signal read?
The binding signal was 0.0249 KA relative to UGCAUGU.

B31 was tested. Which binding signal did it give?
The binding signal was 0.0266 KA relative to UGCAUGU.
